Screening data as filed in PubChem BioAssay.
IL-1B inflam inh: inhibitors of inflammasome signaling (IL-1 beta secretion). THP-1 LPS/ATP IL-1B secretion, AlphaLISA, 16 h; active compounds read low. activity change, % at 57.5 µM. actives 4.7% (n = 360,000). AID 743279; in the data active means activity change below about -50%; inconclusive means mostly about -30% to -49%
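Secreted IL-1B measured by AlphaLISA bead assay after 16 h compound exposure of THP-1 cells; compounds (final up to 57.5 uM) added 1 h before LPS (250 ng/mL) and ATP (1.25 mM) stimulation; lower signal means less secretion.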
HT1080-NT tox: kills 2HG-producing HT-1080-NT fibrosarcoma cells; actives 1.6% (n = 360,000); AID 686970; Potency, µM (highest dose often 46.1 µM), without a hit: at the highest dose activity, negative = less viability, usual class: cytotoxic; HT-1080-NT fibrosarcoma viability, CellTiter-Glo ATP luminescence, 48 h;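 further: NT is the 2HG producing partner of a matched IDH1 knockdown line; potency means the concentration at half of the fitted maximal effect; 0% = DMSO-treated cells and -100% = media-only wells without cells; nearly all actives have a fitted effect of over 55% in size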
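Viability of the 2HG-overproducing fibrosarcoma line after 48 hours of compound exposure at 37 degrees C was determined by luminescence with CellTiter-Glo, and concentration-effect curves were then fitted and categorized.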
HT1080 IDH1KD tx: HT-1080 IDH1 knockdown cell toxicity (counter line); HT-1080 IDH1 knockdown viability, ATP luminescence, 48 h; Potency, µM (top dose mostly 46.1 µM), for inactives: at the highest dose activity, negative = toxicity, most hits filed as cytotoxic; actives 2% (n = 360,000); AID 686971;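 further: potency means the concentration at half of the fitted maximal effect; 0% = DMSO wells and -100% = cell-free medium wells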
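Cytotoxicity counter-line: IDH1KD HT-1080, 48 h, CellTiter-Glo. Curves classed by r2, magnitude and activity.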
KB-V1 cytotox: kills drug-selected multidrug resistant KB-V1 cells; KB-V1 MDR cells viability, CellTiter-Glo, 72 h; Potency, µM (series often up to 46.1 µM), hits mostly cytotoxic; actives 3.4% (n = 400,000); further: potency means the concentration at half of the fitted maximal effect; nearly all actives have a fitted effect of over 60% in size
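qHTS viability screen in drug-selected KB-V1 MDR cells: 72 h compound treatment at 37 degrees C, ATP luminescence end point.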
KB-3-1 cytotox: KB-3-1 parental cell cytotoxicity. Potency, µM (highest dose often 46.1 µM), hits mostly cytotoxic. KB-3-1 viability, CellTiter-Glo ATP luminescence, 72 h. AID 1347075. actives 1.4% (n = 400,000); further: potency means the concentration at half of the fitted maximal effect; nearly all actives have a fitted effect of over 60% in size
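Screening of KB-3-1 cells (DMEM, 10% FBS, phenol-red free) ran from lowest to highest compound concentration; after 72 h at 37 °C viability was read luminescently and curves fitted.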
An asterisk follows results filed as active; ! = a repeat was not active. Shown are actives, neighbours in structure and some others; about 8.8% of the full set was active somewhere. Unless noted, the call rests on the fitted dose curve; in most records, active means well fitted curve in the direction sought with a large enough effect; inconclusive means small, poorly fitted or top-dose-only effect, or another doubt; inactive means no such curve, though single readings can be large; an effect the other way counts as inactive or inconclusive. Unless noted, on the % scale 0 is the no-effect control and ±100 the full control effect.

What do the screens show for `COc1ccc(C(=O)NNc2ncnc3c2cnn3-c2ccc(C)c(Cl)c2)cc1`?
KB-V1 cytotox: inactive; KB-3-1 cytotox: inactive

Results for COc1ccc(-c2nc3ccc(Br)cn3c2CC(C)(C)C)cc1OC ?
IL-1B inflam inh: 23; HT1080-NT tox: 2%; HT1080 IDH1KD tx: 2%; KB-V1 cytotox: inactive; KB-3-1 cytotox: inactive

What do the screens show for `CCOC(=O)c1c(C)oc2ccc(N(C(=O)c3ccncc3)S(=O)(=O)c3ccc(F)cc3)cc12`?
KB-V1 cytotox: inconclusive; KB-3-1 cytotox: inactive

What do the screens show for `CCCCCCCCN1C(=O)[C@H](CC(=O)NCCCOC)C[C@@]2(C(=O)OC)CC(C)(C)CC=C12`?
IL-1B inflam inh: -15; HT1080-NT tox: inconclusive; HT1080 IDH1KD tx: inconclusive; KB-V1 cytotox: inactive; KB-3-1 cytotox: inactive

How did NC(=S)Nc1nc2ccccc2s1 do in these assays?
IL-1B inflam inh: 0; HT1080-NT tox: -1%; HT1080 IDH1KD tx: 15µM*; KB-V1 cytotox: 8.2µM*; KB-3-1 cytotox: inconclusive

What do the screens show for `CC(=O)c1cccc(-c2ccnc3c2CC(C(=O)Nc2ccc(C(C)C)cc2)O3)c1` (stereo unspecified)?
IL-1B inflam inh: 26; HT1080-NT tox: inconclusive; HT1080 IDH1KD tx: inconclusive; KB-V1 cytotox: inconclusive; KB-3-1 cytotox: inactive

How did O=C(C1CCCCC1)N1CCCC(c2nc(-c3ccc(F)cc3)no2)C1 (stereo unspecified) do in these assays?
IL-1B inflam inh: -23; HT1080-NT tox: -6%; HT1080 IDH1KD tx: -26%; KB-V1 cytotox: 21µM*; KB-3-1 cytotox: inactive

What do the screens show for `C/C(=C\c1ccccc1)C(=O)NCCN1CCOCC1`?
IL-1B inflam inh: -4; HT1080-NT tox: 2%; HT1080 IDH1KD tx: 3%; KB-V1 cytotox: inactive; KB-3-1 cytotox: inactive

How did Cn1cc(S(=O)(=O)N2CCOCC2)cc1C(=O)Nc1cccc(Cl)c1 do in these assays?
IL-1B inflam inh: -13; HT1080-NT tox: 17%; HT1080 IDH1KD tx: -7%; KB-V1 cytotox: inactive; KB-3-1 cytotox: inactive

What do the screens show for `Cc1ccccc1OCC(=O)N1CCCc2ccccc21`?
IL-1B inflam inh: 8; HT1080-NT tox: 26%; HT1080 IDH1KD tx: 0%; KB-V1 cytotox: inactive; KB-3-1 cytotox: inactive

How did COc1ccc(C=O)cc1COc1ccc([N+](=O)[O-])c(C)c1 do in these assays?
IL-1B inflam inh: 15; HT1080-NT tox: inconclusive; HT1080 IDH1KD tx: inconclusive; KB-V1 cytotox: inactive; KB-3-1 cytotox: inactive

Results for Cc1cccc(OCC(=O)Oc2ccc(Cl)cc2)c1 ?
IL-1B inflam inh: 5; HT1080-NT tox: -23%; HT1080 IDH1KD tx: 4%; KB-V1 cytotox: inactive; KB-3-1 cytotox: inactive

Results for Cc1cc(/C=N\NC(=O)CC(=O)NC2CCCCC2)c(C)n1-c1ccc(Cl)c(Cl)c1 ?
IL-1B inflam inh: 0; HT1080-NT tox: inconclusive; HT1080 IDH1KD tx: inconclusive; KB-V1 cytotox: inconclusive; KB-3-1 cytotox: inconclusive

How did Cn1cc(CN2CCC(C(=O)NC(c3ccc(-c4ccccc4)cc3)c3cnccn3)CC2)c2ccccc21 (stereo unspecified) do in these assays?
IL-1B inflam inh: 0; HT1080-NT tox: 5.2µM*; HT1080 IDH1KD tx: inconclusive; KB-V1 cytotox: inactive; KB-3-1 cytotox: inactive

How did Cc1cnc(NC(=O)c2cc3c(C)nn(-c4ccccc4)c3s2)s1 do in these assays?
IL-1B inflam inh: 17; HT1080-NT tox: 11µM*; HT1080 IDH1KD tx: inconclusive; KB-V1 cytotox: inactive; KB-3-1 cytotox: inactive

How did N#CC1=C(N)Oc2n[nH]c(-c3cccs3)c2C1C1CCCCC1 (stereo unspecified) do in these assays?
IL-1B inflam inh: -98*; HT1080-NT tox: inconclusive; HT1080 IDH1KD tx: -25%; KB-V1 cytotox: inactive; KB-3-1 cytotox: inactive

How did CN(C)C(CNc1ccc(C(F)(F)F)cc1[N+](=O)[O-])c1ccccc1 (stereo unspecified) do in these assays?
IL-1B inflam inh: -79*; HT1080-NT tox: -2%; HT1080 IDH1KD tx: -3%; KB-V1 cytotox: inconclusive; KB-3-1 cytotox: inactive

What do the screens show for `CC[C@]1(O)CC2CN(CCc3c([nH]c4ccccc34)[C@@](C(=O)OC)(c3cc4c(cc3OC)N(C)[C@H]3[C@@](O)(C(=O)OC)[C@H](OC(C)=O)[C@]5(CC)C=CCN6CC[C@]43[C@@H]65)C2)C1` (stereo partly specified)?
KB-V1 cytotox: inconclusive; KB-3-1 cytotox: 0.023µM*

What do the screens show for `Nn1cnnc1N/N=C/c1ccc(F)cc1`?
IL-1B inflam inh: -1; HT1080-NT tox: inconclusive; HT1080 IDH1KD tx: inconclusive; KB-V1 cytotox: inactive; KB-3-1 cytotox: inactive

What do the screens show for `COc1ccc(C(=O)CN2CCN(S(=O)(=O)c3cccc([N+](=O)[O-])c3)CC2)cc1`?
IL-1B inflam inh: -8; HT1080-NT tox: -1%; HT1080 IDH1KD tx: -7%; KB-V1 cytotox: inconclusive; KB-3-1 cytotox: inactive

Results for N#CCC(=O)Nc1ccc(C(=O)Nc2cccc(S(=O)(=O)N3CCCC3)c2)cc1 ?
IL-1B inflam inh: 19; HT1080-NT tox: 4%; HT1080 IDH1KD tx: 3%; KB-V1 cytotox: inactive; KB-3-1 cytotox: inactive

How did NNc1ncnc2scc(-c3ccc(Cl)cc3)c12 do in these assays?
IL-1B inflam inh: 55; HT1080-NT tox: -3%; HT1080 IDH1KD tx: 2%; KB-V1 cytotox: inconclusive; KB-3-1 cytotox: 16µM*

How did COc1cc(NC(=O)c2ccc(Cl)cc2)c(OC)cc1NC(=O)CN1CCCCC1 do in these assays?
IL-1B inflam inh: -84*; HT1080-NT tox: inconclusive; HT1080 IDH1KD tx: inconclusive; KB-V1 cytotox: inactive; KB-3-1 cytotox: inconclusive

What do the screens show for `CCN1CCN(c2nc3c(c(=O)[nH]c(=O)n3C)n2Cc2ccccc2F)CC1`?
IL-1B inflam inh: 13; HT1080-NT tox: -1%; HT1080 IDH1KD tx: -1%; KB-V1 cytotox: inactive; KB-3-1 cytotox: inactive

Results for CSc1ccc(Cn2c(C)c(C(=O)NCc3ccc(C(C)C)cc3)sc2=O)cc1 ?
IL-1B inflam inh: -18; HT1080-NT tox: -9%; HT1080 IDH1KD tx: -5%; KB-V1 cytotox: 16µM*; KB-3-1 cytotox: 18µM*

Results for C=CCc1cccc(/C=N/NC(=O)C[n+]2ccccc2)c1O ?
IL-1B inflam inh: 266; HT1080-NT tox: inconclusive; HT1080 IDH1KD tx: inconclusive; KB-V1 cytotox: inactive; KB-3-1 cytotox: inconclusive

Results for Cc1ccc(NC(=S)N/N=C/c2ccc(Cl)c([N+](=O)[O-])c2)cc1 ?
IL-1B inflam inh: 20; HT1080-NT tox: -4%; HT1080 IDH1KD tx: -4%; KB-V1 cytotox: inactive; KB-3-1 cytotox: inactive

What do the screens show for `O=C(C(=Cc1ccccc1)CN1CCCCC1)c1ccccc1`?
IL-1B inflam inh: -104*; HT1080-NT tox: inconclusive; HT1080 IDH1KD tx: 4.6µM*; KB-V1 cytotox: inconclusive; KB-3-1 cytotox: 5.2µM*

Results for COc1ccc(NCC(=O)Nc2ccc(Cl)cc2C)c(OC)c1 ?
IL-1B inflam inh: inconclusive; HT1080-NT tox: inconclusive; HT1080 IDH1KD tx: 16µM*; KB-V1 cytotox: inactive; KB-3-1 cytotox: inactive

How did COc1ccc(Nc2ccc(OC)cc2)cc1 do in these assays?
IL-1B inflam inh: -52*; HT1080-NT tox: 10%; HT1080 IDH1KD tx: 12%; KB-V1 cytotox: inactive; KB-3-1 cytotox: inactive
